The nature of experiment [1]: yeast TOR pathway RPL19A-GFP modulators, primary screen, cell-based, S. cerevisiae, multiplex flow cytometry (AID 1862; in the data active = percent of DMSO control GFP below about 86%;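 also: lower values mimic rapamycin by blocking the RPL19A rise seen in DMSO cells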). The note with it: S. cerevisiae RPL19A-GFP strain, flow cytometry fluorescence, 3 h; at 10 µM; stronger effect = lower value. On the technique in general: A flow cytometer gives signals particle by particle.
Experiment [2] can be described thus: modulators of MEP2-GFP levels in yeast, primary screen, S. cerevisiae, multiplex flow cytometry (AID 1867;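 active = GFP response, as percent of the DMSO control, above the screen-wide mean plus 3 SD, about 139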;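 also: median GFP channel fluorescence of barcode-gated MEP2-GFP cells measured by flow cytometry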). The note with it: S. cerevisiae MEP2-GFP strain, 3 h, at 10 µM, stronger effect = higher value, 100% means same as DMSO wells.
Experiment [3] can be described thus: modulators of CIT2-GFP expression in yeast, primary screen, S. cerevisiae, GFP fusion, multiplex flow cytometry (AID 1870;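 active = percent response above a set limit, the screen-wide mean plus 3 SD, cut at about 130% in these data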;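 also: barcoded CIT2-GFP strain pooled with four other GFP strains with rapamycin as positive control; median GFP fluorescence per well over plate mean of DMSO wells so 100% = DMSO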). The conditions noted are these: 3 h, at 10 µM, stronger effect = higher value.
Experiment [4] can be described thus: modulators of LAP4-GFP expression in yeast, primary screen, S. cerevisiae, multiplex flow cytometry (AID 1873;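 active = GFP signal, as percent of the solvent control, above the screen mean plus 3 SD, about 149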). The conditions noted are these: 3 h, at 10 µM, stronger effect = higher value.
The nature of experiment [5]: modulators of AGP1-GFP expression in yeast TOR pathway, primary screen, cell-based, multiplex flow cytometry, S. cerevisiae (AID 1887;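 active = GFP signal above the screen-wide mean plus 3 SD, that is over about 124.5% of the solvent control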;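 also: AGP1-GFP fusion strain of S. cerevisiae within a five-strain barcoded multiplex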). The conditions noted are these: 3 h, at 10 µM, stronger effect = higher value.
Experiment [6] can be described thus: inhibitors of CD8+ T cell-vesicle binding, pilot screen, LFA-1/ICAM-1 modulator project, MLPCN validation set, flow cytometry (AID 2523;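 active = response below a set limit, under 55% cells CD8-positive and vesicle-bound, and CD8 cells' 90th-percentile brightness under 279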;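 as to vesicle binding response: mean PE anti-B7-1 fluorescence of CD8+ cells relative to row control; 100% = QL9-loaded vesicles with DMSO vehicle in the same plate row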). The conditions noted are these: 2C mouse CD8+ T cells, at 7 µM, stronger effect = lower value; double positive events: measured here: CD8+/vesicle+ event percentage.
In experiment [7] the target is Integrin beta-1 (Homo sapiens) + Integrin alpha-4 (Homo sapiens) (UniProt P13612+P05556). In words: inhibition of HUTS-21 binding to VLA-4, pilot screen, VLA-4 allosteric modulator project, U937 cells, HUTS-21 mAb, flow cytometry, validation set (AID 2674;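 active = inhibition above 50%, about 3 SD of the validation set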;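 also: antibody binding induced by the VLA-4 ligand LDV present at three times its Kd; 0% = LDV ligand with antibody and no compound and 100% = antibody without LDV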). The conditions noted are these: HUTS-21 LIBS mAb binding, at 6.7 µM, stronger effect = higher value, binding induced by LDV ligand.
Sequence of Integrin beta-1 (Homo sapiens) + Integrin alpha-4 (Homo sapiens) (P05556 whole entry, looked up): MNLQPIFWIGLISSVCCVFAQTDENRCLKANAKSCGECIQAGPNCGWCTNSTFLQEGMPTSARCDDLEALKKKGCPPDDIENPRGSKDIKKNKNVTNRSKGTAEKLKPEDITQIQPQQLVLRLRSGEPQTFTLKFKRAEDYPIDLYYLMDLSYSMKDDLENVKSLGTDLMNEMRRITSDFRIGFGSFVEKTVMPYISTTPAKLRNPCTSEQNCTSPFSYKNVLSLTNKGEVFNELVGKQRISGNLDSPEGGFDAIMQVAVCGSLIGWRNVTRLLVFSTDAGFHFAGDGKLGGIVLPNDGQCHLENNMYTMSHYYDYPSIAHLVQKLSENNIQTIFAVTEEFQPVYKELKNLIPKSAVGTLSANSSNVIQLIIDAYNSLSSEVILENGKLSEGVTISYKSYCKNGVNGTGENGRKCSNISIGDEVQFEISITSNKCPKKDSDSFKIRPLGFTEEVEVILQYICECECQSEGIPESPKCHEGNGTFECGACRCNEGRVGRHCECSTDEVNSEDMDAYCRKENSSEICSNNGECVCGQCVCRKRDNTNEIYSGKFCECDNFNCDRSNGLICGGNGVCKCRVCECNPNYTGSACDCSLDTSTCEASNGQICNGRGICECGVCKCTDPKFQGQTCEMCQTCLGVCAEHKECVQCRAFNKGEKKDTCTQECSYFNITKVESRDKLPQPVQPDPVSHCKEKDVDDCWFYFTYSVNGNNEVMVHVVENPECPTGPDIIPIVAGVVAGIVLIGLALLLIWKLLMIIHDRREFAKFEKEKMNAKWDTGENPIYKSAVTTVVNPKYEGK
Sequence of Integrin beta-1 (Homo sapiens) + Integrin alpha-4 (Homo sapiens) (P13612 whole entry, looked up): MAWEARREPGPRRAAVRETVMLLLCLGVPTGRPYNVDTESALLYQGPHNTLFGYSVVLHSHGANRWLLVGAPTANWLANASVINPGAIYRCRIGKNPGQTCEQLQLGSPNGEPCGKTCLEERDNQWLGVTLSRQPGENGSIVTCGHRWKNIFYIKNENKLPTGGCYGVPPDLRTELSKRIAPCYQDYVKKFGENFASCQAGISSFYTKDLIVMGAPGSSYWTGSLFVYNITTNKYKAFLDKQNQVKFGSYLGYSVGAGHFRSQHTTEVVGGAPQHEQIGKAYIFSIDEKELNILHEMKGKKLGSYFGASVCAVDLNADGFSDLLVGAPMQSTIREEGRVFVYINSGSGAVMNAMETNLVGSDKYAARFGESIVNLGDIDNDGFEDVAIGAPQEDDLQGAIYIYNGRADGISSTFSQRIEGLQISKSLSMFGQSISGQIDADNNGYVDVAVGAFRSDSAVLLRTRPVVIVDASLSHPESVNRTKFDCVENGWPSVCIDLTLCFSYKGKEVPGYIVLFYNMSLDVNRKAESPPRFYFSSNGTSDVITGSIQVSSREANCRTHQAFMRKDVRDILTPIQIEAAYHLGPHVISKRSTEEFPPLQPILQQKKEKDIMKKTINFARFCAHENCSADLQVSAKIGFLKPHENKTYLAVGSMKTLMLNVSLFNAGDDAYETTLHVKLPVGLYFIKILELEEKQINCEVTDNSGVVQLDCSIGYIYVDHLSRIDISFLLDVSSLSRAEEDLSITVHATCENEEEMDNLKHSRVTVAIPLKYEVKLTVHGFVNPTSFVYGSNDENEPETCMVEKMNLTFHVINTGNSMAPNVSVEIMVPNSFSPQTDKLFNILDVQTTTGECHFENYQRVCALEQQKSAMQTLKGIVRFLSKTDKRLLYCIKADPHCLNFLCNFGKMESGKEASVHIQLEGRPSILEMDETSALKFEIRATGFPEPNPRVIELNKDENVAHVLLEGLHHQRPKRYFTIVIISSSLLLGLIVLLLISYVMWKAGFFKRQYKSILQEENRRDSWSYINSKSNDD

Experiment [8] in a line: superoxide lowering in aged yeast cells, pilot screen, validation compound set (AID 2706;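 active = superoxide response below 65% of plate, a cut near 3 SD across the whole screen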;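 also: yeast exposed to compound for one week at 30 degrees C before staining; 100% = mean of all compound wells on the same plate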). The conditions noted are these: S. cerevisiae aging, superoxide DHE fluorescence; at 10 µM; stronger effect = lower value.
For experiment [9], the target named is Beta-adrenergic receptor kinase 1 (Homo sapiens) (UniProt P25098). The experiment in a line: GRK2 binders displacing RNA aptamer, biochemical, validation, human GRK2, bead flow cytometry (AID 488806;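 active = aptamer binding inhibition above 30%, about 3 SD of noise from non-fluorescent compounds; inactive = inhibition at or below 30%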). The conditions noted are these: bead-bound GRK2, FAM-aptamer displacement, at 10 µM, stronger effect = higher value.
Sequence of Beta-adrenergic receptor kinase 1 (Homo sapiens) (P25098 whole entry, looked up): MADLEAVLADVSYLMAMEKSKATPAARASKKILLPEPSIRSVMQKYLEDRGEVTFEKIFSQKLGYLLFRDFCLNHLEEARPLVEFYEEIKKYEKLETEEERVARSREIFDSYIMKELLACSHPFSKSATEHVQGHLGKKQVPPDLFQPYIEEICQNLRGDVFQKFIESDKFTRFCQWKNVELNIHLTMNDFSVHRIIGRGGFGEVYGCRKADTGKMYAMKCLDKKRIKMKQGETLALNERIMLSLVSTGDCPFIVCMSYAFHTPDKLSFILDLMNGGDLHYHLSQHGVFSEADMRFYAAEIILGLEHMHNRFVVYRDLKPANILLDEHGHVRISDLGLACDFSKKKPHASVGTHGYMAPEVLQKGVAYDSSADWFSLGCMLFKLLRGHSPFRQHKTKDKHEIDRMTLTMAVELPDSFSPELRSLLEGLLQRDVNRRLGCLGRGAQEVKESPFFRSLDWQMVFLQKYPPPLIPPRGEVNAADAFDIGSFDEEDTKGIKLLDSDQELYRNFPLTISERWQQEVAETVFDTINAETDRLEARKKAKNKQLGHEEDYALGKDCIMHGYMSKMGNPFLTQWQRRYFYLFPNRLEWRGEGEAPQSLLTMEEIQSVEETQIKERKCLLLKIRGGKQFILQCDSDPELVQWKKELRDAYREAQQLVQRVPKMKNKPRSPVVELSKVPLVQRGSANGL
Experiment [10] deals with Beta-2 adrenergic receptor (Homo sapiens) (UniProt P07550). In words: beta2AR agonists driving receptor internalization, pilot screen, cell-based, FAP fluorogen, flow cytometry, validation set (AID 504459;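 active = percent response above 42, roughly 3 SD of non-fluorescent test compounds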;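 also: agonist-driven loss of surface beta2AR via internalization measured by FAP dye flow cytometry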). The conditions noted are these: Am2.2-beta2AR cells, FAP surface receptor flow cytometry; at 10 µM; stronger effect = higher value.
Sequence of Beta-2 adrenergic receptor (Homo sapiens) (P07550 whole entry, looked up): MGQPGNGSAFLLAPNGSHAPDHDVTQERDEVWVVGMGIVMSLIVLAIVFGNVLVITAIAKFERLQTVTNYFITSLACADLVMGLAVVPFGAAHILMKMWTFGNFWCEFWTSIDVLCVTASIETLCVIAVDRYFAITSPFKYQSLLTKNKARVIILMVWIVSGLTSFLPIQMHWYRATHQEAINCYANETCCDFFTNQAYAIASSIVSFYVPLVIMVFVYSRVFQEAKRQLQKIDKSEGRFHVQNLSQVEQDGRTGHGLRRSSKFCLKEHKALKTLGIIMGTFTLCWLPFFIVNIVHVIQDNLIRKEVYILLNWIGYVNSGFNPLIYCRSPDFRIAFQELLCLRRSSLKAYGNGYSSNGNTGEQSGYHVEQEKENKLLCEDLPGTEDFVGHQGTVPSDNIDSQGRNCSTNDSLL
Experiment [11] deals with AP-2 complex subunit beta (Homo sapiens) (UniProt P63010). The experiment in a line: inhibitors of arrestin peptide binding to AP2, pilot screen, biochemical, validation set, GST-AP2 beads, flow cytometry (AID 504541;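 active = inhibition above 54%, about 3 SD of non-fluorescent compounds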;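 also: AP2 carries R879A mutation and is captured from E. coli lysate; bead-bound FITC arrestin peptide fluorescence measuring arrestin peptide binding to AP2; 0% = DMSO wells and 100% = excess unlabeled arrestin peptide control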). The conditions noted are these: FITC arrestin peptide, at 10 µM, stronger effect = higher value, AP2 beta2 appendage fragment, R879A mutant.
Sequence of AP-2 complex subunit beta (Homo sapiens) (P63010 whole entry, looked up, the tested form may be a part, one chain of several): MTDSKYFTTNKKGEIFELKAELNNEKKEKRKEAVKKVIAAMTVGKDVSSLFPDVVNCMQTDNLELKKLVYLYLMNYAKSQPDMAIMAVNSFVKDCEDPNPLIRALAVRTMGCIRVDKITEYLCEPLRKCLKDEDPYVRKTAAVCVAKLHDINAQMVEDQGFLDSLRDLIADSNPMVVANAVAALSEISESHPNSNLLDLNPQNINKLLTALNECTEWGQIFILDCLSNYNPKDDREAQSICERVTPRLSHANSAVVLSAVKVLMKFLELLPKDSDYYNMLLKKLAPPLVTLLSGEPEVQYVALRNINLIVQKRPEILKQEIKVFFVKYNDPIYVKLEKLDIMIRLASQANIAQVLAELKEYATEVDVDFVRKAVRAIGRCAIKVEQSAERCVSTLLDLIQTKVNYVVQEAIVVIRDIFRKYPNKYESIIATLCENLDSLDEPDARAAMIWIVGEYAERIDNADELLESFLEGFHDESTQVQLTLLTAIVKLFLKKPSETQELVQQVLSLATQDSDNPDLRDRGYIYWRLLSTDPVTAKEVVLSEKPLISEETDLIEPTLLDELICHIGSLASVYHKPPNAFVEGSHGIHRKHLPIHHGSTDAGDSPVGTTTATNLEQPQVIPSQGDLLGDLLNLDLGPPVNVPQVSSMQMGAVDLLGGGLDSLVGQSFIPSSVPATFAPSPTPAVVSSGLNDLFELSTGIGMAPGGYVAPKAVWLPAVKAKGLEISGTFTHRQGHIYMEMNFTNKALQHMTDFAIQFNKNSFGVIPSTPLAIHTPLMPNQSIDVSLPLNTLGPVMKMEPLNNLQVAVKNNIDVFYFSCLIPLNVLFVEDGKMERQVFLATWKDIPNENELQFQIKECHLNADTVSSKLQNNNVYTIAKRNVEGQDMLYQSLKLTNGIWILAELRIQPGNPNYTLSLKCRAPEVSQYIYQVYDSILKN
A short description of experiment [12]: yeast V-ATPase proton transport modulators, S. cerevisiae, pHLuorin, HTS validation (AID 504600; in the data active = response above about 15%;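 also: plate controls were DMSO for no effect and reference compound for full effect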). The note with it: S. cerevisiae pHLuorin cytosolic pH, at 10 µM, stronger effect = higher value.
Experiment [13] relates to anti-desmoglein-3 scFv antibody binding to human DSG3. In words: inhibitors of anti-DSG3 scFv binding to DSG3, pilot screen, biochemical, validation compound set, bead-based, flow cytometry (AID 588368;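 active = binding below the plate cutoff, the plate median minus 3 SD, with a reading above zero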;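 also: signal is the median channel fluorescence of bead-bound GFP antibody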). The conditions noted are these: Protein G beads, DSG3-Fc, scFv-GFP binding, at 10 µM, stronger effect = lower value.
Experiment [14] in a line: inhibitors of fungal efflux pumps CDR1, CDR2, MDR1, pilot screen, validation compound set, multiplex, phenotypic (AID 588506;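 active = efflux inhibition above 0.42, the validation set average plus 4 SD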;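 also: Nile Red retained in cells so higher fluorescence means more efflux inhibition; 0 = negative control wells and 1 = enniatin B 25 µM full block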). The conditions noted are these: S. cerevisiae pump-expressing triplex, Nile Red efflux flow cytometry; at 10 µM; stronger effect = higher value; the pumps come from Candida albicans.
In experiment [15] the target is ATP-binding cassette sub-family B member 6 (Homo sapiens) (UniProt Q9NP58). In words: ABCB6 transporter inhibitors, pilot screen, K562-ABCB6 cells, flow cytometry, validation set (AID 588550).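 Also: 0% = DMSO wells and 100% = benzethonium chloride 70 µM positive control.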 The conditions noted are these: K562-ABCB6 porphyrin accumulation, 1 h, at 10 µM, stronger effect = higher value.
Sequence of ATP-binding cassette sub-family B member 6 (Homo sapiens) (Q9NP58 whole entry, looked up): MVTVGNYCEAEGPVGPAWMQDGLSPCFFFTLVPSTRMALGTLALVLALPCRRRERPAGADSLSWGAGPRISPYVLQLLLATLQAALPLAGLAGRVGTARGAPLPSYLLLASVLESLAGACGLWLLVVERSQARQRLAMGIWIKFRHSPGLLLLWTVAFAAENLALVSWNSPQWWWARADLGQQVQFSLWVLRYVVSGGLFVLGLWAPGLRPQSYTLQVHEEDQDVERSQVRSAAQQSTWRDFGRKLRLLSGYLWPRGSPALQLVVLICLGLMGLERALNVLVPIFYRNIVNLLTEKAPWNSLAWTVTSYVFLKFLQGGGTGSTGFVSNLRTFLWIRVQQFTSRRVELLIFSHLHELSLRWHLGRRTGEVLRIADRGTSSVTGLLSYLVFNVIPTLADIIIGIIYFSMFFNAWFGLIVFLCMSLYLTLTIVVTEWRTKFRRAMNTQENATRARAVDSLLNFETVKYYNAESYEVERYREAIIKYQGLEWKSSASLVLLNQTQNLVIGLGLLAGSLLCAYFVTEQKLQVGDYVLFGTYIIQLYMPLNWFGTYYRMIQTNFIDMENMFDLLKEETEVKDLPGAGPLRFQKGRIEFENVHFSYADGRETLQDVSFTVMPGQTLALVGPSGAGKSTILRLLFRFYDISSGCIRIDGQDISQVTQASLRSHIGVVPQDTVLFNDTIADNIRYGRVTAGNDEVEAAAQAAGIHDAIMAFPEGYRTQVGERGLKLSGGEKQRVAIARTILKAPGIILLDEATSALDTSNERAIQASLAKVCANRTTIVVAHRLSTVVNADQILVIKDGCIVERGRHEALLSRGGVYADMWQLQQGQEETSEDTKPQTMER
Experiment [16] in a line: promoters of myeloid differentiation in arrested cells, primary screen, cell-based, GFP/MAC1 double positive, flow cytometry, validation set (AID 588685;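 active = differentiation response of at least 50%, scaled between solvent and reference control, from cells with both markers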;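 also: compound exposure lasts four days before antibody staining and flow analysis; 0% = DMSO wells and 100% = 5 µM fulvestrant positive control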). The conditions noted are these: ER-HoxA9 marrow cells, stronger effect = higher value, normalized: vehicle 0, fulvestrant 100.

Results filed as inconclusive are left out. Calls of active or inactive are those of the source.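 The calls were made as follows, unless noted: active = inhibition above the screen-wide mean plus 3 SD, about 51%; inactive = the rest.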

Consider `CC12CCC(C(=O)N(CCC#N)CCC#N)(CC1=O)C2(C)C` (stereo not drawn), for which the percent of DMSO control GFP in experiment [1] was 100% (inactive). In addition, the GFP response vs DMSO in experiment [2] was 106% (inactive); in [4] it was 113% (inactive). Further, the percent response of DMSO control in [3] is 95.8% (inactive). For the same compound, the GFP response, % of DMSO in experiment [5] was 108% (inactive). In experiment [6], this compound gave a double positive events of 61.1%. Moreover, the vesicle binding response in [6] is 5730% (inactive). Also, the inhibition in experiment [7] is 6.4% (inactive); in experiment [11] it was 44.5% (inactive); in experiment [15] it was 9% (inactive). Moreover, in experiment [8], the superoxide response (% of plate) is 98% (inactive). Moreover, the aptamer binding inhibition in [9] is 3% (inactive). Moreover, the response in experiment [10] is -1.84% (inactive); in experiment [12], 0.52% (inactive). Moreover, in [13], the binding (% of control) was 100% (inactive). For the same compound, in [14], the efflux inhibition (fraction of control) was -0.03 (inactive). In addition, the differentiation response in experiment [16] was 2.4% (inactive).

Consider `COc1ccc2cc(C3(C)NC(=O)NC3=O)ccc2c1` (stereo not drawn), for which, in experiment [1], the percent of DMSO control GFP was 95.8% (inactive). In addition, the GFP response vs DMSO in [2] was 116% (inactive); in experiment [4] it was 117% (inactive). Moreover, the percent response of DMSO control in [3] was 87.2% (inactive). Moreover, the GFP response, % of DMSO in experiment [5] is 99.7% (inactive). The compound also registered a double positive events in experiment [6] of 60.5%. In addition, the vesicle binding response in experiment [6] was 147% (inactive). In addition, the inhibition in experiment [7] is -9.98% (inactive); in experiment [11], -3.7% (inactive); in [15] it was 8% (inactive). In [8], the superoxide response (% of plate) is 104% (inactive). The aptamer binding inhibition in [9] was 2% (inactive). Moreover, the response in [10] was 2.16% (inactive); in experiment [12], -5.94% (inactive). The binding (% of control) in experiment [13] was 99.7% (inactive). Besides, in experiment [14], the efflux inhibition (fraction of control) is -0.06 (inactive). Also, the differentiation response in [16] was 7.2% (inactive).

Consider `Cc1ccc(Cl)c(OCCCN(C)Cc2ccccc2)c1`, for which the percent of DMSO control GFP in experiment [1] is 100% (inactive). In addition, the results for the GFP response vs DMSO in experiment [2] and in experiment [4] were 96.6% (inactive) and 106% (inactive), respectively. In addition, the percent response of DMSO control in experiment [3] is 98.3% (inactive). Moreover, the GFP response, % of DMSO in [5] is 106% (inactive). In addition, in [6], the double positive events was found to be 64.5%. The vesicle binding response in experiment [6] is 161% (inactive). Also, the values for the inhibition in experiment [7], in [11] and in experiment [15] were 13.4% (inactive), 0.6% (inactive) and 19% (inactive), respectively. Moreover, the superoxide response (% of plate) in [8] was 95% (inactive). The aptamer binding inhibition in experiment [9] is 2% (inactive). Further, the response was -6.56% (inactive) in experiment [10] and 0.72% (inactive) in experiment [12]. Moreover, the binding (% of control) in experiment [13] is 112% (inactive). Also, the efflux inhibition (fraction of control) in [14] was -0.26 (inactive). The differentiation response in experiment [16] was -6.96% (inactive).

Take `COc1cc2c(cc1OC)C(C)=NC1(CCCCC1)C2`: in experiment [1], the percent of DMSO control GFP is 99.2% (inactive). Moreover, the GFP response vs DMSO in experiment [2] was 98.6% (inactive); in experiment [4], 106% (inactive). Also, the percent response of DMSO control in [3] is 95.1% (inactive). In addition, in experiment [5], the GFP response, % of DMSO is 107% (inactive). The same compound gave a double positive events in [6] of 62.8%. For the same compound, the vesicle binding response in experiment [6] is 215% (inactive). Also, the inhibition in experiment [7] is -29.2% (inactive); in [11], 20.9% (inactive); in experiment [15] it was -52% (inactive). Further, the superoxide response (% of plate) in [8] was 100% (inactive). For the same compound, the aptamer binding inhibition in [9] was 6% (inactive). Also, the figures for the response in [10] and in experiment [12] were -21.7% (inactive) and 8.37% (inactive), respectively. For the same compound, the binding (% of control) in experiment [13] is 131% (inactive). In addition, the efflux inhibition (fraction of control) in [14] was -0.04 (inactive). In addition, the differentiation response in [16] is -14.8% (inactive).

By inhibition is commonly meant the drop in the measured response relative to a control, in per cent.

Values taken from PubChem BioAssay.
